Bioassay records from PubChem.
D1 agonist = human D1 receptor agonism | P21728 | hit rate 1% among 360,000 | HEK293 T-REx D1 cells, calcium flux, agonist mode | activation, % at 2 µM; further: 0% is about no effect
Target sequence (P21728 whole entry, looked up): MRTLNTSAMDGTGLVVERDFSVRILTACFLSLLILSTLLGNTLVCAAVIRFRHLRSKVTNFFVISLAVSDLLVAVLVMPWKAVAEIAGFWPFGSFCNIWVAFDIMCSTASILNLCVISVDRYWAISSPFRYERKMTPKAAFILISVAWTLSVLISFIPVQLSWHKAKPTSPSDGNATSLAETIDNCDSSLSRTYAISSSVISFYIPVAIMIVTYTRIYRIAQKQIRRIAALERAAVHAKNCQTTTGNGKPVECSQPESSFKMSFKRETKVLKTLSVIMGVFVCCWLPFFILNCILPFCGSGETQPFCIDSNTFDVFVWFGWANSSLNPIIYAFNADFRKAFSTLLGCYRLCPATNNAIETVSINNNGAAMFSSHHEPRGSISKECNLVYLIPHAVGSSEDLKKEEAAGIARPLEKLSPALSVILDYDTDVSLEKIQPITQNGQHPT
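Inducible HEK293 T-REx D1 cells, force-coupled to calcium signalling, were plated at 4000 cells/well with tetracycline and held overnight at 30 C. After no-wash calcium dye loading, compound-evoked calcium rise over 180 s flagged agonists.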
D1 potentiator = potentiators of human D1 dopamine receptor. P21728. HEK293 TREx D1 cells, calcium flux, dopamine EC20 potentiation. potentiation, % at 10 µM. hit rate 0.036% among 360,000; in the data active means potentiation above about 30%; further: 0% is about no effect
D1 antagonist = human D1 dopamine receptor antagonism; P21728; activity change, negative = inhibition, % at 10 µM; HEK293 TREx D1 cells, calcium flux, dopamine EC80; hits give low values; hit rate 3.2% among 360,000; in the data active means activity change below about -30%; further: on the % scale 0 is the no-effect control and ±100 the full control effect
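Inducible Hek293 Trex D1 cells (tetracycline, overnight, 30 C). Calcium dye 30–90 min RT. Antagonist mode: EC80 dopamine added after 180 s compound read.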
TRHR enhancer = allosterically enhances the human TRH receptor; P34981; TRHR cells, fluo-8 calcium fluorescence, EC20 TRH enhancement; enhancement, % at 2 µM; hit rate 0.66% among 360,000; in the data active means enhancement above about 30%; further: 0% is about no effect
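TRHR-expressing cells loaded with fluo-8 calcium dye were read kinetically (ex 480/em 530) during compound addition, then stimulated with an EC20 of TRH (10 nM final). Enhancement of the Gq-mediated intracellular calcium response was scored.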
TRHR ag = activates the human TRH receptor. hit rate 0.18% among 360,000. AID 493084. TRHR cells, calcium flux fluo-8, FDSS agonist mode. activation, % at 2 µM; further: 0% is about no effect
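Agonist-mode FDSS calcium read (Ex 480/Em 530, 1 s cycles) in 1536-well TRHR cells with fluo-8 dye, after 10-cycle baseline and 23 nL compound addition; TRH at EC20 (10 nM final) added afterwards for the enhancer phase.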
The depositor's hits bear a star; . = not tested or not shown; ! = not confirmed by another sample. An excerpt weighted towards active compounds, which were near 4.7% of everything screened. Unless noted, no stated cut-off is given here; in the data, active means activation above about 30%; inactive means the rest.

SMILES	D1 agonist	D1 potentiator	D1 antagonist	TRHR enhancer	TRHR ag
CCOc1ccc(OC(=O)c2cn(-c3ccc(C)cc3)c(=O)c3ccccc23)cc1	1.3	4.4	2.6	-10.6	0.7
COc1cc(OC)c(C2C=C(c3ccc(C)cc3)Nc3c(C(=O)Nc4ccccc4)cnn32)cc1OC (centres undefined)	2.7	-5.8	-45.2*	-4.5	-0.3
CCCNC(=O)COC(=O)c1cccnc1Nc1ccccc1F	0.0	-3.9	-32.5*	5.7	-0.2
Cc1ccc(C(=O)Nc2ccc(S(=O)(=O)N3CCOCC3)cc2)cc1	5.1	2.2	-6.2	19.0	-0.7
CC(=O)NS(=O)(=O)c1ccc(NC(=O)c2ccc(NC(=O)c3cccs3)cc2)cc1	2.8	-4.2	-8.5	15.9	-0.1
CC(=O)Nc1ccc(C(=O)Nc2ccc3c(c2)OCO3)cc1	3.4	-1.4	-30.6*	-6.0	0.2
Cc1ccc(NC(=O)Cn2cnc3cc([N+](=O)[O-])ccc3c2=O)c(Cl)c1	37.9*	-10.3	-20.2	10.0	-0.8
CCCn1nnc(NC(=O)/C=C/c2ccc(C(C)C)cc2)n1	38.3*	-9.3	-18.9	3.0	-0.5
COC(=O)C1=C(C)N(Cc2ccccc2)C(=S)N[C@H]1CCc1ccccc1	-0.9	-0.3	-6.0	-2.2	2.2
CCS(=O)(=O)N1CCC(C(=O)NCc2ccccc2OC)CC1	-0.6	-1.8	-43.4*	-1.3	1.2
CC1CCc2nc(NC(=O)CN3CCOCC3)sc2C1 (centres undefined)	0.0	-6.2	-34.0*	-6.1	0.2
CC(NC(=O)C1CCN(S(=O)(=O)c2ccc3c(c2)oc(=O)n3C)CC1)c1ccccc1 (centres undefined)	-0.9	-1.6	2.2	-3.9	0.1
COc1cccc(NC(=O)Nc2ccc3c(c2)CCC3)c1	13.8	-4.7	-29.9	17.2	-0.1
COc1ccc(Cl)cc1N(C)C(=O)C(=O)Nc1ccc2nc3n(c(=O)c2c1)CCCCC3	-0.7	0.0	0.0	4.8	-0.3
COc1ccc(CCNC(=O)c2ccc(CS(=O)(=O)c3ccc(C)cc3)o2)cc1OC	7.7	0.8	-31.2*!	-6.3	-0.9
Cc1c(C(=O)NCc2ccc3c(c2)OCO3)sc2nc(-c3ccc(F)cc3)cn12	4.3	-12.1	-41.8*	3.0	-0.2
COc1ccc(CNC(=O)CCCn2nc(C)c3sc4ccccc4c3c2=O)cc1OC	8.2	-2.6	1.6	-1.7	0.8
Cc1noc(C)c1C(=O)NCCCc1ccccc1	-1.5	-0.5	-9.3	4.4	0.1
CCOc1ccc(N(CC)S(=O)(=O)c2cc(Br)cc3c2N(C(C)=O)C(C)C3)cc1 (centres undefined)	0.3	0.7	-7.6	-5.2	-0.2
Cc1ccc(CCNC(=O)C2CCCN(S(=O)(=O)c3c(C)nn(C)c3C)C2)cc1 (centres undefined)	-0.3	.	-5.6	3.1	-0.5
COc1ccc(C(=O)/C=C/C(=O)N(Cc2ccc(F)cc2)C(C(=O)NC2CCCCC2)c2ccncc2)c(O)c1 (centres undefined)	0.5	-8.6	-30.8*	15.2	-0.1
Cc1ccc(S(=O)(=O)N2CCOCC2)cc1C(=O)NC1CCCCCC1	2.6	4.0	-1.9	-0.1	0.8
COc1cccc(NS(=O)(=O)c2ccc3c(c2)N(C)C(=O)CC(=O)N3C)c1	0.3	0.8	-0.9	14.8	0.1
CCN(CC)c1ccc(/C=C(\C#N)C(=O)NCc2ccco2)cc1	47.9*	-8.1	-12.3	2.7	27.2
COc1ccc(O)c(C(=O)c2cnc3onc(C)c3c2)c1	0.5	-2.8	-39.3*	-5.1	-0.7
SMILES	D1 agonist	D1 potentiator	D1 antagonist	TRHR enhancer	TRHR ag
CC(C)Oc1ccc(CNC(=O)CCCN2C(=O)c3cccnc3Oc3ccc(Cl)cc32)cc1	1.3	-1.4	-6.7	-5.5	-0.8
CN(C)S(=O)(=O)c1ccc(C(=O)Nc2ccc(S(=O)(=O)NC3=NCCCCC3)cc2)cc1	6.6	3.2	-5.6	-3.3	0.3
COc1ccc(-c2ccc3c(c2)S(=O)(=O)c2cccc(C(=O)NC4CC4)c2C3=O)cc1OC	-1.6	-1.2	.	40.2*	-0.2
O=C(Nc1ccc2c(c1)CCCN2C(=O)c1ccco1)c1cc([N+](=O)[O-])ccc1Cl	1.1	-19.9	-42.3*	-4.0	0.0
O=C(CCS(=O)(=O)c1ccc(Br)s1)Nc1cc(C(F)(F)F)cc(C(F)(F)F)c1	8.6	-0.1	2.1	-3.1	1.4
Cc1cccc(OCC(=O)Nc2cccc3cccnc23)c1C	4.6	1.0	-44.7*	5.0	-0.8
COC(=O)c1cc2sc(C)cc2n1Cc1ccc(F)cc1Cl	0.9	1.4	26.4	1.4	-0.1
COc1cc(CN(C)Cc2ccccc2)cc(OC)c1O	-0.7	-3.4	.	2.5	0.2
Cc1cccc(C(=O)NNc2ncnc3c2cnn3-c2ccc(C)c(Cl)c2)c1	-3.0	0.3	-1.1	-0.1	-0.2
C#CCOCCOCCOCCNc1nc(N2CCN(C(=O)CCCCCCCCCCNC(=O)Cn3cc(C[C@@H](C)O)nn3)CC2)nc(N2CCN(C(=O)CCCCCCCCCCNC(=O)[C@@H](CCC(=O)O)n3cc(CCCCCN)nn3)CC2)n1	32.1*	-0.6	4.6	2.1	0.4
Cc1ccc(N2CC(C(=O)N3CCCCCC3)CC2=O)cc1 (centres undefined)	2.3	-3.3	0.5	-2.9	0.1
COC(=O)c1ccccc1NC(=O)C1CCCC1	3.4	-2.5	-22.4	2.3	-1.1
CCN(CC)CCNc1ccnc2cc(Cl)ccc12	2.5	-0.9	1.9	-3.3	1.1
COc1ccc(OC)c(Nc2sc(C(=O)c3ccccc3)c(N)c2S(=O)(=O)c2ccccc2)c1	57.7*	-0.8	-25.3	-1.4	1.8
COc1ccc(CNC(=O)Cc2c(C)c3c(O)cc(C)cc3oc2=O)cc1	2.1	-0.6	1.5	1.5	-0.2
COc1ccccc1CC(=O)N(Cc1ccccc1)c1cccc(C)c1	0.8	3.1	-30.6*	-2.9	0.2
CC(C)c1nc(N2CCN(C(=O)c3ccccc3)CC2)c(C#N)c2c1COC(C)(C)C2	-0.1	5.4	-9.1	-6.5	-0.9
CCOc1ccc(Cl)cc1S(=O)(=O)n1nnc2ccccc21	3.1	-2.7	-38.9*	-2.9	-0.2
CCN(Cc1ccccc1)C(=O)CN1C(=O)NC(CC)(c2ccc(F)cc2)C1=O (centres undefined)	6.1	-14.7	9.8	31.0*	0.2
CCOc1ccc(S(=O)(=O)N(C(=O)c2ccncc2)c2ccc3oc(C)c(C(=O)OC)c3c2)cc1	2.4	-1.9	-45.5*	-6.4	0.4
O=C(O/N=C/c1ccc2c(c1)OCO2)c1ccc([N+](=O)[O-])cc1	0.2	-7.0	14.2	-4.8	0.2
CCOC(=O)c1c(C)[nH]c(NC(=O)NNC(=O)c2ccccc2Cl)c1C	1.2	-9.6	-30.9*	9.9	0.2
CCOc1ccc(NC(=O)CSc2oc(-c3cccs3)nc2S(=O)(=O)c2ccc(Cl)cc2)cc1	5.1	-0.7	-18.5	-1.3	0.4
c1ccc(-c2ccc(OCCCNC3CCCC3)cc2)cc1	41.5*	-0.8	-37.3*	-3.3	1.7
Cc1cccc(Cn2c(SCc3ccc(C(=O)NCc4ccccc4F)cc3)nc3ccncc32)c1	7.8	-5.0	10.5	0.9	1.1
C/C(=N\OCc1nc2ccccc2c(=O)n1/N=C/c1cc(C)cc([N+](=O)[O-])c1O)c1ccccc1	11.8	-0.1	-32.6*	-0.8	0.4
COc1ccccc1NC(=O)C(=O)NCC(c1ccco1)N1CCc2ccccc21 (centres undefined)	0.1	-1.1	11.6	32.9*	0.3
O=C1C=C(c2ccc3c(c2)oc2ccccc23)C[C@@H](c2ccc3c(c2)OCO3)C1	-0.2	0.1	-32.9*	21.2	-0.3
COc1ccc(N(CC(=O)N/N=C/c2ccc(-c3ccc([N+](=O)[O-])cc3)o2)S(=O)(=O)c2ccc(C)cc2)cc1Cl	9.4	0.5	-0.1	-2.2	3.3
